Of roughly 7,900 targets only a part is listed; those with a hit were picked by preference. About 0.6% of all pairs of compound and target were hits. Values without a mark were called inactive.
Compound: c1cn2cc(-c3ccc4cn[nH]c4c3)nc(Nc3ccc(N4CCOCC4)cc3)c2n1 [entospletinib]
Experiment: log2 fold change, soluble protein after heating vs DMSO (PISA); higher = thermal stabilisation; K562 cells, 10 uM, 30 min; active = over 0.2 and 3.5 SD of the protein, either way, in both replicates (recomputed)
Outline: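 Soluble protein was quantified by TMTpro 16plex LC-MS/MS after channel sums were equalised. It was obtained as the supernatant after 21,000xg for 90 min from pooled aliquots of K562 cells (2×10^6 cells/mL, 10 μM compound, 30 min) heated for 3 min across 48°C-58°C and extracted in PBS with 0.5% NP-40 at 4°C. Thermal stability values are relative to control samples and come from duplicates. They are given as log2 fold changes.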

Chain of UniProt I6L899 (I6L899 whole entry, looked up): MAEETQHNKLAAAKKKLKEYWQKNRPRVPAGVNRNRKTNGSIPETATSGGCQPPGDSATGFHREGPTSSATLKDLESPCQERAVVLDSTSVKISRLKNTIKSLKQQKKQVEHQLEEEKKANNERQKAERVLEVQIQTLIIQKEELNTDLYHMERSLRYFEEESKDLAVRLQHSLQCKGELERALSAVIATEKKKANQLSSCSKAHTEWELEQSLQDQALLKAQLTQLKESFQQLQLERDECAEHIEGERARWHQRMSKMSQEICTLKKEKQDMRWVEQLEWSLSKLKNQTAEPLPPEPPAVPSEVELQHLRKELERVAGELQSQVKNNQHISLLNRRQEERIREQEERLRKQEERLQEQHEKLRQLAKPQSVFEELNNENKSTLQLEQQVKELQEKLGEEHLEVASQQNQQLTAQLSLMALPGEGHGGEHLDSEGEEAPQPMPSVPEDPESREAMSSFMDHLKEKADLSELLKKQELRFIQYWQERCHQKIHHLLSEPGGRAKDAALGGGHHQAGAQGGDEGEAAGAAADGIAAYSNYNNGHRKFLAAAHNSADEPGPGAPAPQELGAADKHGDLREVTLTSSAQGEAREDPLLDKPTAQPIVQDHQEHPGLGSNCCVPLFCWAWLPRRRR
Chain of UniProt Q86YM7 (Q86YM7 whole entry, looked up): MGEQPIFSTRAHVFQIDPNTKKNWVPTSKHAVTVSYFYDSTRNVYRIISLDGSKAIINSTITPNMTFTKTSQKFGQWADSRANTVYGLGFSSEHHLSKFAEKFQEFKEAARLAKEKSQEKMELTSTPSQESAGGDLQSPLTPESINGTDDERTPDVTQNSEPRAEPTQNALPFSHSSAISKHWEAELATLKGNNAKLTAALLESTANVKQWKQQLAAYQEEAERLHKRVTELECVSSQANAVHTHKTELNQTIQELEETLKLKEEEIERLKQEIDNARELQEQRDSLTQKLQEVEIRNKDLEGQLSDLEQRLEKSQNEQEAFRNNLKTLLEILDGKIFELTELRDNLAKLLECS
Chain of UniProt Q13907 (Q13907 whole entry, looked up): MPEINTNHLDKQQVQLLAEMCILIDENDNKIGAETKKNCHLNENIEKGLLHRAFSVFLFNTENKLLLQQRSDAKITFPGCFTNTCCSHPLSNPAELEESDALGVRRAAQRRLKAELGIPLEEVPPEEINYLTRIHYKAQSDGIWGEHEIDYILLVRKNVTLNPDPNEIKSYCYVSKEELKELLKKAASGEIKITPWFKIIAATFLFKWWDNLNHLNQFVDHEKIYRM
Chain of UniProt Q7Z4H3 (Q7Z4H3 whole entry, looked up): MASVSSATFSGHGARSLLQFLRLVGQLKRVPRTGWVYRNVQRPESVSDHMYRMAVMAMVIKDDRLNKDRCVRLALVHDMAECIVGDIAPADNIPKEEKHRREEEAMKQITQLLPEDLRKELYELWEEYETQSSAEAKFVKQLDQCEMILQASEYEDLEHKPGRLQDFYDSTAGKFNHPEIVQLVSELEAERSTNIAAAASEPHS
Chain of UniProt P06280 (P06280 whole entry, looked up): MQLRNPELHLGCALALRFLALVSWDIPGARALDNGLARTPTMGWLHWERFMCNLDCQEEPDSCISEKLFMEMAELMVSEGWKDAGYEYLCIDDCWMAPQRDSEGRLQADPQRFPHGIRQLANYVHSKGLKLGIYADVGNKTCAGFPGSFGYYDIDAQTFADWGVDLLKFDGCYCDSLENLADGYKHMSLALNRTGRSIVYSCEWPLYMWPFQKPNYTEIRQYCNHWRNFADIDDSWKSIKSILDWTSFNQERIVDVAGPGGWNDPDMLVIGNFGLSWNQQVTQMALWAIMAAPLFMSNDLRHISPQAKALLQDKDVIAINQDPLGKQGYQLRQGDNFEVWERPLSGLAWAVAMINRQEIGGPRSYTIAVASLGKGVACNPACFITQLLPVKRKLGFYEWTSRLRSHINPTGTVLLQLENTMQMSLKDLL
Chain of UniProt Q5SSJ5 (Q5SSJ5 whole entry, looked up): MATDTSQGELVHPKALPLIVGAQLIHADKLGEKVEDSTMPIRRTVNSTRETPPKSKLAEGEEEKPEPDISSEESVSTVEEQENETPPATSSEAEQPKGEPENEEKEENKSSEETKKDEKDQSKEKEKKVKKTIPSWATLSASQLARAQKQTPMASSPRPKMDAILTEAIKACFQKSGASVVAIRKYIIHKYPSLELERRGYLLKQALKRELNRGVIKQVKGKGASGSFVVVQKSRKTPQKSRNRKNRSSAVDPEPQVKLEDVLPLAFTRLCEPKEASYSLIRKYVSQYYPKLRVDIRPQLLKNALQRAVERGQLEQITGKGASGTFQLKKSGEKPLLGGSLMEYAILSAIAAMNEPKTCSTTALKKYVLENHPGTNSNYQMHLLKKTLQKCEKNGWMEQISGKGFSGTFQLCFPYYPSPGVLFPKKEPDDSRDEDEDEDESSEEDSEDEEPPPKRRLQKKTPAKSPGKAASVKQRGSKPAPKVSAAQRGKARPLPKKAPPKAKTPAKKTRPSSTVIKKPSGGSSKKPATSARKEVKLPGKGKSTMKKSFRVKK
Chain of UniProt P15976 (P15976 whole entry, looked up): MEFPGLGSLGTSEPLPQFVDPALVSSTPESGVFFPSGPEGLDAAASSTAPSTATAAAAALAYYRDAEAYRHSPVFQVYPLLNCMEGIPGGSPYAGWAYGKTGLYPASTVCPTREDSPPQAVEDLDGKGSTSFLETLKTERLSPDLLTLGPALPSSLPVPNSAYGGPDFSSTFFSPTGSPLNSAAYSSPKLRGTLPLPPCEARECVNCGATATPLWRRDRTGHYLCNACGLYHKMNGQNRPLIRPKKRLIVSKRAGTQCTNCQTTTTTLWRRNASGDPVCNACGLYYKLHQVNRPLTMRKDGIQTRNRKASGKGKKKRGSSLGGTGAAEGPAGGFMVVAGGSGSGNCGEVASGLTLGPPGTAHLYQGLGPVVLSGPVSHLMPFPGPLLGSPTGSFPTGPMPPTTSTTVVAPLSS
Chain of UniProt Q9Y692 (Q9Y692 whole entry, looked up): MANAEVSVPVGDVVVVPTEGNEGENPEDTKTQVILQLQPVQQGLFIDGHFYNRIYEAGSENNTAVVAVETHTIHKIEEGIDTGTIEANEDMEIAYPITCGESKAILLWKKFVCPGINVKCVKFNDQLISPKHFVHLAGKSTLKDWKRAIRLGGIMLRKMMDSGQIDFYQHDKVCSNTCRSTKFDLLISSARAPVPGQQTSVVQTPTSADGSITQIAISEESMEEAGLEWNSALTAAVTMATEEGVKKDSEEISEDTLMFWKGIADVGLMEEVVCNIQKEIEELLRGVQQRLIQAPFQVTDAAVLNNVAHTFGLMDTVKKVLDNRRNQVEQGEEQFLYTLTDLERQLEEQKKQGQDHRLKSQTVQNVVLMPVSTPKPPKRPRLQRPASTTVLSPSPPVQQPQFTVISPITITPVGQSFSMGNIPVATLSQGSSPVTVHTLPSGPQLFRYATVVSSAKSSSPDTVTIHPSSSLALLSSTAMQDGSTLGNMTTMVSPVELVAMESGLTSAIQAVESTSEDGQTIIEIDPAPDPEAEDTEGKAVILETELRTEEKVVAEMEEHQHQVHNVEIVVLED
Chain of UniProt Q9BYC5 (Q9BYC5 whole entry, looked up): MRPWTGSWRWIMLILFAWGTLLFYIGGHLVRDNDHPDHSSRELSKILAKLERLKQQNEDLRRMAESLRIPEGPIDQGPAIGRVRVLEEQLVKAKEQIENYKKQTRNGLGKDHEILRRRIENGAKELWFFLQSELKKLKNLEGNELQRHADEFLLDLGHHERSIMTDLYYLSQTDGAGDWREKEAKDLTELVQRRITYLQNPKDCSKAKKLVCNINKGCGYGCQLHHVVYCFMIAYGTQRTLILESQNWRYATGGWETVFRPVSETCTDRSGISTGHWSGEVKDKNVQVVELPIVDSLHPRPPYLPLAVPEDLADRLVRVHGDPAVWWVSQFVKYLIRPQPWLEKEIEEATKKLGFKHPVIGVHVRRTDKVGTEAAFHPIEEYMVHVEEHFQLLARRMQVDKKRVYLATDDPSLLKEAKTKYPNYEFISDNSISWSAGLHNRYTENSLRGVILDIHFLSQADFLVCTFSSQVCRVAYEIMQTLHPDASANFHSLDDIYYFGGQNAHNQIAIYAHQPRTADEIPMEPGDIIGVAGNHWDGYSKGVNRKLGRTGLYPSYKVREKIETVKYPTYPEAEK
Chain of UniProt O15228 (O15228 whole entry, looked up): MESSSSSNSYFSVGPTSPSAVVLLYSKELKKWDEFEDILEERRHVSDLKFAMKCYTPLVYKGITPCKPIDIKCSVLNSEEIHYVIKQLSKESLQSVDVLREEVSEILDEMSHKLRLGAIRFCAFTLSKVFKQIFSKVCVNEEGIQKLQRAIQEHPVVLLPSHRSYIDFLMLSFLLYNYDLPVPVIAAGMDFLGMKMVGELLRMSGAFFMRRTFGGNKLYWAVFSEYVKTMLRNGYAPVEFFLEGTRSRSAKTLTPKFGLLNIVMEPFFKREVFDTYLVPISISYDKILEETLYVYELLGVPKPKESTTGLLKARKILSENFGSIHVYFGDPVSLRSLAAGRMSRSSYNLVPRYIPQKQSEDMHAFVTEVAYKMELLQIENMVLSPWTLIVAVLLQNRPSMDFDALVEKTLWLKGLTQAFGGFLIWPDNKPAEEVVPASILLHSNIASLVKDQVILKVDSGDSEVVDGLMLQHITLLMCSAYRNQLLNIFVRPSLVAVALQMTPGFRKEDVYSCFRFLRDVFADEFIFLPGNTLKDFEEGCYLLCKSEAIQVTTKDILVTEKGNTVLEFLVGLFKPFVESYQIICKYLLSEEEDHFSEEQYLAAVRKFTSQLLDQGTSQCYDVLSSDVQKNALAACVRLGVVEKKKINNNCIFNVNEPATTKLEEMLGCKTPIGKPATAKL
Chain of UniProt O15347 (O15347 whole entry, looked up): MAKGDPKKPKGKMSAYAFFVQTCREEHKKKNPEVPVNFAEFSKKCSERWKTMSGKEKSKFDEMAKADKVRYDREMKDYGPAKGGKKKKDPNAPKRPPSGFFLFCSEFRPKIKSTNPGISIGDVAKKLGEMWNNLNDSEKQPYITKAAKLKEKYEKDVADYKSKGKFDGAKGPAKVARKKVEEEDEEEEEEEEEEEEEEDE

| Target | log2 fold change |
| --- | --- |
| HIKESHI (UniProt Q53FT3) | 0.088 |
| HMGB3 (UniProt O15347) | 0.097 |
| HNRNPUL1 (UniProt M0R247) | -0.056 |
| GNPAT (UniProt O15228) | 0.003 |
| HIST2H3A (UniProt Q71DI3) | -0.078 |
| GLA (UniProt P06280) | 0.017 |
| HNRNPK isoform 3 (UniProt P61978) | 0.003 |
| FNTB (UniProt P49356) | -0.143 |
| FAM91A1 (UniProt Q658Y4) | 0.009 |
| GOLGA8R (UniProt I6L899) | -0.056 |
| HNRNPUL1 (UniProt Q9BUJ2) | -0.029 |
| FDPS (UniProt P14324) | -0.007 |
| HS1BP3 (UniProt Q53T59) | -0.126 |
| HDDC2 (UniProt Q7Z4H3) | -0.001 |
| FUT8 (UniProt Q9BYC5) | -0.048 |
| HOMER1 (UniProt Q86YM7) | 0.056 |
| HADHB (UniProt P55084) | 0.006 |
| GMEB1 (UniProt Q9Y692) | -0.027 |
| HP1BP3 (UniProt Q5SSJ5) | 0.014 |
| IDI1 isoform 2 (UniProt Q13907) | 0.066 |
| GATA1 (UniProt P15976) | 0.102 |
| HSPA8 (UniProt E9PN89) | 0.099 |
| GALNT11 (UniProt Q8NCW6) | -0.159 |

— the supplement of paper PMC10849652
